Structures are written as SMILES. Out of some 360,000 compounds screened, about 1,300 (0.36%) were called active. Only a selection was taken, and actives are over-represented in it overall. A number with no mark means an inactive call. Rule as the data show it: active = inhibition above about 35% (passing the limit was not always enough); inactive = the rest.

For orientation: inhibition means the relative decrease from the control value, in per cent.

For the experiment, the target named is Polyadenylate-binding protein 1 (Homo sapiens) (UniProt P11940). Nature of the experiment: inhibitors of PABP1 MLLE–PAM2 peptide binding, primary screen, biochemical, fluorescence polarization, FITC-PAM2, GST-MLLE (AID 588489).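 Also: plate controls were DMSO wells with GST-MLLE for no effect and wells lacking GST-MLLE protein for full effect.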 The following applies: at 20 µM, hits give high values. In general terms: Polarisation of emitted light reports the rotation of a fluorescent probe.
Chain of Polyadenylate-binding protein 1 (Homo sapiens) (P11940 whole entry, looked up): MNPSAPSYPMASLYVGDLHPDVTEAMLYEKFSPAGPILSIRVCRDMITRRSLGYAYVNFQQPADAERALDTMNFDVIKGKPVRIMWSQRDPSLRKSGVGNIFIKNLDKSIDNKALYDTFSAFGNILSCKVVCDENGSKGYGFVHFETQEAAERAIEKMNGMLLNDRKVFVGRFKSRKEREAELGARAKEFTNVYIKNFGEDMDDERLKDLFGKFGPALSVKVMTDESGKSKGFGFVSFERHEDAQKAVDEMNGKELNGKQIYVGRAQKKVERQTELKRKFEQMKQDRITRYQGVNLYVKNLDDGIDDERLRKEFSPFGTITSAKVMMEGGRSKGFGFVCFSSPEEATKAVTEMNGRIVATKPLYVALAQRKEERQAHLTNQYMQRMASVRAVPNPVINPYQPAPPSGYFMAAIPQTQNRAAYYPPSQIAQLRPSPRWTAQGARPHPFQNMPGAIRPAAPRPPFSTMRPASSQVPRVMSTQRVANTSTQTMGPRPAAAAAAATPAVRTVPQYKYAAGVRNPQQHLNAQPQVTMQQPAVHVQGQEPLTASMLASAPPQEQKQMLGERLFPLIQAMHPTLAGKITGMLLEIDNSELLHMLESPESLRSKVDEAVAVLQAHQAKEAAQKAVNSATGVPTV
Consider `Cc1cc([N+](=O)[O-])nn1CCCC(=O)Nc1cccnc1Cl`, for which the inhibition is 2.45%.

Regarding `NS(=O)(=O)c1ccc(CCNC(=O)c2ccc([N+](=O)[O-])cc2[N+](=O)[O-])cc1`, the inhibition was 5.05%. `CC1(C)C2CC=C(/C=N/NC(=O)c3ccc(Cl)cc3)C1C2` (configuration not stated): the inhibition was 10.7%. The figure for `Cc1ccccc1NC(=O)CCOc1ccccc1` is 4.98%. For the molecule `COc1ccc(NC(=O)c2c(C)oc3c2CCCC3)cc1`, the inhibition was 6.57%. With `CCN1C(=O)[C@H]2[C@@H](c3ccc(-c4ccc(OC)cc4)cc3)N[C@@](Cc3ccccc3)(C(=O)OC)[C@H]2C1=O`, the inhibition is -0.71%.

With `COc1cccc(NC(=O)CN(C)C(=O)CSC(=S)N2CCCC2)c1`, the inhibition was 40.8% (active). `CN(C)S(=O)(=O)c1cccc(NC(=O)COC(=O)C2(c3ccccc3F)CCCC2)c1`: the inhibition is 4.77%. In the case of `COc1ccc(C(CNCC(=O)Nc2ccccc2F)N(C)C)cc1` (configuration not stated), the inhibition was 4.22%. Regarding `CC1=C(C(=O)Nc2ccc(Cl)cc2)C(c2ccco2)NC(=O)N1` (configuration not stated), the inhibition is -4.08%. In the case of `Fc1ccccc1CNC(=S)Nc1ccc(Cl)cc1`, the inhibition is -18.2%. Regarding `CN1OC[C@@H]2CN(S(=O)(=O)c3cccc(C(F)(F)F)c3)[C@H](c3ccc(-c4cc5ccccc5o4)cc3)C[C@@H]21`, the inhibition is -4.18%.

Take `Cc1ccc(C)c(NC(=S)NNC(=S)Nc2ccc(C(C)C)cc2)c1`: the inhibition was 30.8%. As to `CCCCOc1ccc(C(=O)NCC(=O)OCC(=O)N2CCN(S(=O)(=O)c3ccc(C)cc3C)CC2)cc1`, the inhibition was -5.79%. On to `O=C(CSC1=Nc2ccccc2C2=NC(CC(=O)NCc3ccco3)C(=O)N12)NCc1ccco1` (configuration not stated), for which the inhibition is 38.7% (active).

In the case of `Cc1ccc(C2CCN(C(=S)Nc3cccc(Cl)c3)C2)cc1` (configuration not stated), the inhibition is -122%. With `Cc1cc(Cl)ccc1C(=O)C1CCCN(C(=O)CCN2CCCO2)C1` (configuration not stated), the inhibition is -4.82%. Take `Cc1cccc(NC(=S)Nc2ccc(Cl)c(Cl)c2)c1`: the inhibition was 37.8% (active). For `C=CC1=C(C(=O)O)N2C(=O)[C@@H](NC(=O)/C(=N\OCC(=O)O)c3csc(N)n3)[C@H]2SC1`, the inhibition is 41% (active). Take `CC1CN(C(=O)c2ccc3c(c2)OCO3)OC(c2ccccc2)O1` (configuration not stated): the inhibition was 0.75%. Regarding `CC(C)c1cc(C(=O)N/N=C/c2ccoc2)c(O)c(C(C)C)c1`, the inhibition was -7.21%.

For the molecule `Cc1ccc(OCC(=O)Nc2ccccc2C(=O)NC2CC2)cc1C`, the inhibition is 8.8%. As to `CC(=O)Nc1cc(-c2ccccc2N(C)C)cn2c(-c3ccc(F)c(Cl)c3)cnc12`, the inhibition was 48.4% (active). Turning to `CC1(C(=O)Nc2cccc3cccnc23)CCN1C(=O)CCC1CCCC1` (configuration not stated), the inhibition was -9.79%. The figure for `O=C(NCc1cn2ccsc2n1)Nc1cccc(Cl)c1` is -5.66%; for `Nc1ccc2nc3c(=O)[nH]c(=S)[nH]c3nc2c1` it is 177%.

Turning to `CC1CCCC(C)N1C(=O)CN1CCN(c2nc(-c3ccc(F)cc3)cs2)CC1` (configuration not stated), the inhibition is -7.72%.

For the origin of these results see PubChem BioAssay AID588489 (Sanford-Burnham Center for Chemical Genomics, 2011).
